Assay results published in PubChem BioAssay (Tox21).
Values joined by “and” are separate entries in the source; they are usually repeats but may differ in a detail not shown here. Equal entries are not always repeated. Records with an inconclusive call do not appear. A call without a number means that no potency is given here. Some structures have more than one record in an assay (separate samples or runs), and their calls can disagree. Active and inactive are the calls of the source. The call rests on the fitted dose curve; in most records, active means well fitted cell-killing curve with a large enough effect in the repeat runs; inconclusive means weak or mixed curves, or effect the other way; inactive means flat fitted curve, though single readings scatter.
Potency means the concentration at half of the fitted maximal effect.

Assay: qHTS RealTime-Glo MT Cell Viability Assay in HEK293 cells - 32 hour (AID 1224868); further: nearly all actives have a fitted effect of over 50% in size; on activity change, negative = cytotoxic: top concentration of the series differs between compounds
Details: RealTime-Glo luminescence; series mostly up to 76.8 µM; activity change, negative = cytotoxic: at the top concentration
From the text: National Center for Advancing Translational Sciences [NCATS]
NIH Chemical Genomics Center [NCGC]
U.S. Environmental Protection Agency [EPA]
National Institutes of Environmental Health Sciences [NIEHS]
National Toxicology Program [NTP]
U.S. Food and Drug Administration [FDA]
Measure of cell viability is critical in the cell-base assay. Analysis of cell viability is necessary for the characterization of cell responses to cytotoxic drugs and environmental stress. A RealTime-Glo MT Cell Viability Assay to monitor cell viability in real time of continues cell culture during 40 hours of compound treatment was used to screen Tox21 10K library compounds in Hek293 cells. The RealTime-Glo MT Cell Viability Assay is a nonlytic, homogeneous, bioluminescent method to measure cell viability in real time using a simple, plate-based method. The assay involves adding NanoLuc luciferase and a cell-permeant prosubstrate to cells in culture. Viable cells reduce the proprietary prosubstrate to generate a substrate for NanoLuc luciferase. This substrate diffuses from cells into the surrounding culture medium, where it is rapidly used by the NanoLuc Enzyme to produce a luminescent signal. The signal correlates with the number of viable cells, making the assay well suited for cytotoxicity studies.
Tox21 Assay Protocol Summary:
The mixture of Hek293 cell suspension and reagents were dispensed at 600cells/6 ul/well in 1536-well tissue culture treated black solid bottom plates using a Multidrop dispenser. After the assay plates were incubated at a 37 C/5% CO2 incubator for 5 hours, 23 nL of compounds dissolved in DMSO, positive and negative controls was transferred to the assay plate by a pintool work station. The plates were incubated at 37 C for 40 hours. The luminescence intensity were measured at 0h, 8h, 16h, 24h, 32h and 40h time points using ViewLux plate reader during compound treatment.
For `C=CCc1ccc2c(c1)OCO2`, the Potency was “inactive”. In the case of `O=P(O)(O)CCCl`, the Potency is reported as “inactive”. In the case of `Nc1cccnc1`, the Potency is reported as “inactive”. In the case of `CCC(C)(C)c1ccc(O)cc1`, the Potency is reported as “inactive”. With `N#CCCCl` the Potency was “inactive”. With `Cc1ccc2c(c1N)C(=O)c1ccccc1C2=O` the Potency was 8.62 µM (active) and 7.76 µM (active). With `Nc1ccc(-c2ccc(N)c(N)c2)cc1N` the “activity change, negative = cytotoxic” value was 14% (inactive). For `O=C(CCl)c1ccccc1`, the Potency was “inactive and 49 µM (active)”. With `CC(C)=CC1C(C(=O)OCc2coc(Cc3ccccc3)c2)C1(C)C` (stereo not given) the “activity change, negative = cytotoxic” value was -15.9% (inactive). In the case of `CNC(=O)N(C)c1nnc(C(C)(C)C)s1`, the Potency is reported as “inactive”. In the case of `CC(C)(C)c1ccccc1O`, the Potency is reported as “inactive”. In the case of `CCC(CC)Nc1c([N+](=O)[O-])cc(C)c(C)c1[N+](=O)[O-]`, the Potency is reported as “inactive”. In the case of `CCc1cccc(CC)c1N(COC)C(=O)CCl`, the “activity change, negative = cytotoxic” value is reported as -13.2% (inactive). For `COP(=S)(OC)Oc1ccc([N+](=O)[O-])cc1`, the Potency was “inactive”. With `CCOP(=S)(OCC)O/N=C(\C#N)c1ccccc1` the Potency was “inactive”. For `Nc1ccc(-c2ccccc2)cc1`, the Potency was 7.98 µM (active) and inactive. In the case of `C[C@]12CCC(=O)C(O)=C1CC[C@@H]1[C@@H]2CC[C@]2(C)C(=O)CC[C@@H]12`, the “activity change, negative = cytotoxic” value is reported as -16% [at 35.3 µM] (inactive). With `O=P(Oc1ccccc1)(Oc1ccccc1)Oc1ccccc1` the Potency was “inactive”. With `O=[N+]([O-])c1ccc(O)c([N+](=O)[O-])c1` the “activity change, negative = cytotoxic” value was -13.3% (inactive). For `CCCCN(CC)c1c([N+](=O)[O-])cc(C(F)(F)F)cc1[N+](=O)[O-]`, the Potency was “inactive”. In the case of `Cc1ccc(OP(=O)(Oc2ccc(C)cc2)Oc2ccc(C)cc2)cc1`, the “activity change, negative = cytotoxic” value is reported as -19.6% (inactive). For `N#Cc1cc(Br)c(O)c(Br)c1`, the Potency was “inactive”. In the case of `CCCCC(CC)COC(=O)Cl` (stereo not given), the “activity change, negative = cytotoxic” value is reported as 3.99% (inactive). With `CNC(=O)Oc1cccc2c1OC(C)(C)O2` the Potency was “inactive”. In the case of `CC(C)(OOC(C)(C)c1ccccc1)c1ccccc1`, the Potency is reported as “inactive”. For `c1cc(OCC2CO2)ccc1Cc1ccc(OCC2CO2)cc1` (stereo not given), the Potency was “inactive”. In the case of `CCCCCc1cc(O)cc(O)c1`, the Potency is reported as 24.5 µM (active). For `C=CCN(CC=C)C(=O)C(Cl)Cl`, the Potency was “inactive”. With `CCOc1cc(C=O)ccc1O` the Potency was “inactive”. In the case of `O=Cc1ccco1`, the “activity change, negative = cytotoxic” value is reported as 0.512% (inactive). With `CCC(=O)O[C@H]1CC[C@H]2[C@@H]3CCC4=CC(=O)CC[C@]4(C)[C@H]3CC[C@]12C` the Potency was 19.5 µM (active) and 23.9 µM (active). In the case of `CN(C)c1ccc(C(=O)c2ccc(N(C)C)cc2)cc1`, the Potency is reported as 2.75 µM (active). With `Oc1cc(Cl)c(Cl)cc1Cl` the Potency was “inactive”. In the case of `C#C[C@]1(O)CC[C@H]2[C@@H]3CCC4=CC(=O)CC[C@]4(C)[C@H]3CC[C@@]21C`, the Potency is reported as “inactive”. In the case of `O=S(=O)(Oc1ccc(Cl)cc1)c1ccc(Cl)cc1`, the Potency is reported as “inactive”. For `COC(=O)c1sccc1S(=O)(=O)NC(=O)Nc1nc(C)nc(OC)n1`, the Potency was “inactive”. For `CC(C)C(=O)OCC(C)(C)C(OC(=O)C(C)C)C(C)C` (stereo not given), the Potency was “inactive”. For `CCCCOCCOP(=O)(OCCOCCCC)OCCOCCCC`, the “activity change, negative = cytotoxic” value was -14.4% (inactive). In the case of `NNC(=S)NN`, the Potency is reported as “inactive”. For `ClC1C(Cl)C(Cl)C(Cl)C(Cl)C1Cl` (stereo not given), the Potency was “inactive and 54.9 µM (active)”.
